Source: PubChem BioAssay
Sm TGR block – S. mansoni TGR enzyme inhibition. AID 485364. Potency, µM (top dose mostly 114 µM), usual class: inhibitors. purified TGR, DTNB reduction, TNB absorbance 405 nm. 360,000 tested, 3% active; further: nearly all actives have a fitted effect of over 60% in size
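TGR 20 nM + NADPH 100 uM (dispensed conc.), cpd preinc 15 min RT; start with NADPH (500 uM addition) then DTNB (15 mM addition). Kinetic TNB absorbance, 405 nm filter. Four-parameter Hill fit across titration.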
Pf growth 96h – P. falciparum growth inhibition at 96 hour, primary screen for plastid delayed-death inhibitors | P. falciparum luciferase reporter growth, 96 h | 320,000 tested, 6.9% active | Potency, µM (doses to about 28.7 µM), hits mostly inhibitors
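Luminescence readout: decreased luciferase signal marks inhibited growth of reporter-expressing P. falciparum in infected red cells (2% hematocrit, 0.05% parasitemia final), exposed to compound two generations (96 h, 37 C, 5% CO2).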
CHX counter – counter-screen hit for Shiga toxin inhibitors, cycloheximide | cell reporter, cycloheximide protein synthesis inhibition counterscreen | max response, % | 300,000 tested, 12% active | AID 2314; in the data active means max response mostly above about 13%, no sharp cut-off; inactive means mostly below about 14%; further: read at 38.3 µM for the half of the compounds with a filed dose
Shiga inhibitor – inhibitors of Shiga toxin in Vero cells. Vero cells, Shiga toxin protein synthesis inhibition reporter. inhibition, % at 38.7 µM. 290,000 tested, 9.2% active; in the data active means inhibition mostly above about 28%, no sharp cut-off; inactive means mostly below about 43%
NS1 inh – influenza NS1 inhibition; Potency, µM (top dose mostly 46.1 µM); 270,000 tested, 0.4% active; calls by dose curve; further: actives are rising curves; nearly all actives have a fitted effect of over 50% in size
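A cell-based growth assay was used: compounds that relieve NS1-induced slow growth of budding yeast raise OD600. Assay medium was yeast nitrogen base with ammonium sulphate and -URA supplement, pH 6.0, with 2% galactose.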
Pf growth 48h – inhibits P. falciparum growth in the first generation, 48 h. P. falciparum luciferase growth in erythrocytes, 48 h. Potency, µM (top dose mostly 28.7 µM), hits mostly inhibitors. 310,000 tested, 5.9% active. AID 504832
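A one-generation exposure of luciferase-tagged malaria parasites in RPMI 1640/Albumax erythrocyte culture, 37 C and 5% CO2. Inhibition is inferred from decreased luminescence after adding detection reagent.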
A number is an active result; n = inactive; u = inconclusive; x = no result shown; + = active, no number; [ ] = another dose, or the depositor's remark. An excerpt weighted towards active compounds, which were near 21% of everything screened. Unless noted, the call rests on the fitted dose curve; in most records, active means well fitted curve in the direction sought with a large enough effect; inconclusive means small, poorly fitted or top-dose-only effect, or another doubt; inactive means no such curve, though single readings can be large; an effect the other way counts as inactive or inconclusive.

SMILES | Sm TGR block | Pf growth 96h | CHX counter | Shiga inhibitor | NS1 inh | Pf growth 48h
CCCNC(=O)CN1C(=O)NC(c2ccccc2)(c2ccccc2)C1=O | n | n | n | n | n | n
O=C(CN1C(=O)C2C3C=CC(C3)C2C1=O)NCCN1CCCc2ccccc21 (stereo unspecified) | 50µM | n | n | n | u | x
COc1ccc(-c2c[n+]3c(n2-c2ccccc2)CCCCC3)cc1 | n | u | n | n | n | 1.04µM
Cc1ccc(Nc2ncnc3sc(C)c(C)c23)cc1C | n | x | 31 | n | n | n
Cc1ccc(NC(=O)Nc2ncccc2C)cc1 | n | n | 63 | 106 | n | n
O=C(CC1C(=O)NCCN1Cc1ccc(Cl)c(F)c1)NC1CCC1 (stereo unspecified) | 40µM | n | n | n | n | u
CCOC(=O)C1=C(COC(=O)CCNS(=O)(=O)c2ccc(NC(C)=O)cc2)NC(=O)NC1C (stereo unspecified) | n | n | x | x | x | n
Cc1ccc(NC(=O)CCc2c(C)nn(-c3ccc(N4CCOCC4)nn3)c2C)cc1C | n | n | 20.1 | 50.4 | n | n
CCOc1cc(C(=S)N2CCOCC2)ccc1OS(=O)(=O)c1ccccc1 | n | n | n | n | n | n
CCOc1ccc(-n2c(C)cc(/C=N/NC(=O)C(N)=O)c2C)cc1 | u | n | n | n | n | n
O=C(NC(=S)Nc1ccc(Br)cc1)C1CCCCC1 | n | n | n | n | n | u
CCOc1ccc(OCC)c(NS(=O)(=O)c2c(C(=O)N3CCC(C)CC3)c(C)n(C)c2C)c1 | n | x | x | x | x | x
O=C(c1cnc2nc3ccccc3n2c1)c1cc(F)ccc1O | n | u | 14 | n | n | n
Cc1ccc(CS(=O)(=O)Cc2ccc(C(=O)NC3CCCC3)o2)cc1 | n | n | n | n | n | n
Cc1ccc(C(CCN(Cc2ccccc2)C(=O)c2ccco2)c2ccco2)cc1 (stereo unspecified) | 20µM | 13.1µM | n | n | n | u
CC(C)(C)c1ccc(-c2nn(CCC#N)cc2/C=N/O)cc1 | n | n | n | n | x | n
CCn1cc(Br)c(C(=O)Nc2ccc(Cl)c(Cl)c2)n1 | n | n | 20.9 | 35.4 | n | n
O=C(C[C@H]1C(=O)N(Cc2ccccc2)C[C@@H]1Cc1ccccc1)Nc1ccccc1 | n | 13.1µM | n | n | n | n
C=Cn1cc[n+](CC(=O)c2ccc(Br)cc2)c1 | n | 6.6µM | n | n | n | u
COc1ccc(-c2csc(N3C(=O)C4C5c6ccccc6C(c6ccccc65)[C@@H]4C3=O)n2)cc1 (stereo partly specified) | n | n | n | n | n | n
CC(=O)NC(Cc1cc(C)ccc1C)C(=O)N1CCN(C(=O)c2ccc(Br)cc2)CC1 (stereo unspecified) | x | n | n | n | n | n
O=C(Nc1ccc(S(=O)(=O)N2CCCCC2)cc1)c1ccco1 | n | n | n | n | n | u
CCNc1ncnc2c1cnn2C | n | u | n | n | x | n
O=C(Nc1sc2c(c1C(=O)O)CCCCC2)c1ccco1 | n | n | 33 | n | n | n
O=C(c1ccc(F)cc1)N1CCN(S(=O)(=O)c2ccc(Br)cc2)CC1 | n | u | n | n | n | n
SMILES | Sm TGR block | Pf growth 96h | CHX counter | Shiga inhibitor | NS1 inh | Pf growth 48h
Cc1ccc(OCCC(=O)Nc2ccc3c(c2)OCO3)cc1 | n | n | x | x | x | n
Cc1ccccc1Nc1ncnc2c1cnn2C | n | u | n | n | n | n
Nc1nc(NCc2ccco2)nc(N2CCCCC2)c1[N+](=O)[O-] | n | n | n | n | n | n
Cc1ccc(-n2nnnc2SC(C)C(=O)Nc2ccc(Cl)cn2)cc1 (stereo unspecified) | n | 9.3µM | n | n | n | u
CCOC(=O)C1CCN(S(=O)(=O)c2ccc3c(c2)CC(C)N3C(=O)C2CCC2)CC1 (stereo unspecified) | n | u | n | n | n | n
COC(=O)c1c(-c2cccc(C)c2)csc1NC(=O)C1CCCO1 (stereo unspecified) | n | n | 27 | n | n | 13µM
C(=N\n1cnc2ccccc21)/c1cccnc1 | n | n | 19 | n | n | x
Cc1ccccc1S(=O)(=O)N(CC(O)CN1C(=O)NC(C)(C)C1=O)c1ccccc1 (stereo unspecified) | n | n | n | n | n | n
CC(C)(C)NC(=O)c1ccc2c(c1)C1C3CCC(C3)C1C(c1ccccc1)N2 (stereo unspecified) | n | n | n | n | n | u
CC1(C)CC(=O)C=C(CN2C(=O)c3ccccc3C2=O)C1=O | n | n | x | x | x | n
CCOC(=O)c1ccc(N2C(=O)CC(N(Cc3ccc4c(c3)OCO4)C(=O)Nc3ccccc3)C2=O)cc1 (stereo unspecified) | n | 9.28µM | n | n | n | x
Cc1csc2c(N3CCN(C(=S)Nc4ccc(F)cc4F)CC3)ncnc12 | n | n | n | n | n | n
CC(=O)c1c[nH]c2ccc(C)cc2c1=O | n | u | n | n | n | 6.57µM
Cc1ccccc1OCCNC(=O)c1ccc2ccccc2n1 | n | n | 70.5 | 93.4 | n | n
COc1cccc(NS(=O)(=O)c2ccc3c(c2)n(C)c(=O)n3C)c1 | n | x | x | x | x | x
CCN(CC)S(=O)(=O)c1ccc(N2CCOCC2)c(NS(=O)(=O)c2cc(C(C)(C)C)ccc2C)c1 | n | u | n | n | u | 0.083µM
O=C(CN1CC[n+]2c(-c3cccs3)csc21)c1ccc(-c2ccccc2)cc1 | x | u | n | n | u | 13.1µM
O=[N+]([O-])c1nn(-c2cccc(Cl)c2)n(O)c1=NCc1cccnc1 | n | n | 23 | n | n | n
COc1ccc(OC)c(-n2nnnc2SCC(=O)Nc2ccc(C(=O)N3CCCCC3)cc2)c1 | n | 11.7µM | n | n | n | u
Cc1cccc(-n2c(N)c(-c3nc4ccccc4n3C)c3nc4ccccc4nc32)c1 | n | 7.4µM | n | n | n | 10µM
CCCc1cc(C(=O)Nc2cccc(Cl)c2)no1 | n | n | 23 | 82 | n | n
CCn1c2ccccc2c2cc(Nc3cc(C)nc4ncnn34)ccc21 | n | n | n | n | n | 0.074µM
Cc1ccc([N+](=O)[O-])cc1NC(=O)CCCOc1ccccc1 | n | n | n | n | n | n
OC1(c2ccc(F)cc2)CSC(=Nc2cccnc2)N1Cc1ccco1 (stereo unspecified) | n | 2.33µM | n | n | n | 5.86µM
Cc1ccc(-n2c(SCC(=O)N(C)C)nnc2-c2ccco2)cc1 | n | n | n | n | u | n
SMILES | Sm TGR block | Pf growth 96h | CHX counter | Shiga inhibitor | NS1 inh | Pf growth 48h
Cc1ccc2nc(SCC(=O)NCc3ccc4c(c3)OCO4)nc(=O)n2c1 | n | u | x | x | x | n
CC(=O)c1cnc(Nc2ccccc2)s1 | n | n | 33.6 | n | n | x
Cc1ccc(CSc2nnc(-c3cccc(S(=O)(=O)N4CCOCC4)c3)n2C2CCCC2)cc1 | n | 8.3µM | n | n | n | 9.3µM
Cc1ccc(NC(=O)c2nnn(CC(=O)Nc3ccc4c(c3)OCO4)c2N)cc1C | n | n | 21 | n | n | n
CCOc1ccc(NC(=O)Nc2c[nH]c(=O)[nH]c2=O)cc1 | n | x | x | x | x | x
CCOC(=O)c1c(C)oc2nc(C)nc(NCc3ccc(OC)cc3)c12 | n | x | x | x | x | x
